ST2 IL33 inh = inhibitors of human ST2 (IL1RL1) binding to IL-33, primary screen, biochemical, AlphaLISA | Interleukin-1 receptor-like 1 (Homo sapiens), Q01638 | AlphaLISA ST2-Fc/biotin-IL-33 interaction, 1 h | inhibition, % for hits at 17 µM | 78,000 compounds, 2.3% hits | AID 1259354, 2018; in the data active = inhibition above about 30%
Target sequence (Q01638 whole entry, looked up): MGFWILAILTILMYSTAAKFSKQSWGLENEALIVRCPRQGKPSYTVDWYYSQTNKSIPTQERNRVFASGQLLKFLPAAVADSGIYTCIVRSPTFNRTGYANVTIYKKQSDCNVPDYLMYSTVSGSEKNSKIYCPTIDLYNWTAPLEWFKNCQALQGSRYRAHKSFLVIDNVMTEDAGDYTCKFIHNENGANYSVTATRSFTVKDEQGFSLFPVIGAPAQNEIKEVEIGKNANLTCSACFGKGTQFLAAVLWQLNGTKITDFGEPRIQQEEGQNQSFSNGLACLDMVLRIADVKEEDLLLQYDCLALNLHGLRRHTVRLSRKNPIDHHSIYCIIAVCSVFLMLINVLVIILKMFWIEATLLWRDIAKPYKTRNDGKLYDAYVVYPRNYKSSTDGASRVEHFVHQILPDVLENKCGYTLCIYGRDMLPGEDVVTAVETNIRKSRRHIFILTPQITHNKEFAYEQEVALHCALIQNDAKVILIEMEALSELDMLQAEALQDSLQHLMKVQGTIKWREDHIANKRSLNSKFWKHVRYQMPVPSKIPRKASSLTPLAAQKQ
Of the large screens only hits and unclear results are named; the others gave an inactive call; ! = not active in a repeat. The sample as a whole holds a higher share of hits than the screen did.

COc1ccc(/C=C(/NC(=O)c2ccco2)C(=O)Nc2ccc(OC)cc2)cc1	none
COc1cccc(C(=O)c2c[nH]c3ccc(OC)cc3c2=O)c1	none
CCOc1ccc(C2CC(=O)N3CN(c4ccc(Cl)cc4)CSC3=C2C#N)cc1 (stereo not drawn)	none
CCN(CC)CCCNCc1ccc(OC)c(OC)c1	none
Cc1nc2ccccc2c2c1C(=O)N(c1ccc(F)cc1F)C2=O	none
COCCCN1C(=O)C(=O)C(=C(O)c2ccc(OC)c(C)c2)C1c1cccnc1 (stereo not drawn)	none
COc1ccc(CC(=O)Nc2cc(Cl)ccc2Cl)cc1	none
COc1ccc(C(=O)/C=C(\C)c2ccc(OC)cc2)cc1	ST2 IL33 inh 43%
COc1ccc2cc3cc(C(=O)N4CCN(c5cccc(Cl)c5)CC4)oc3nc2c1	none
CCC(=O)N1N=C2c3ccc(OC)cc3CCC2C1c1cccc(F)c1 (stereo not drawn)	none
CCOC(=O)C1=NN(c2ccccc2)C2C(=O)N(c3cccc(Cl)c3)C(=O)C12 (stereo not drawn)	none
O=C(NCCc1ccc(Cl)cc1)c1ccc(Cn2c(=O)[nH]c3ccsc3c2=O)cc1	ST2 IL33 inh 37%!
COc1cccc(NC(=O)c2cc3cc4ccc(OC)cc4nc3o2)c1	ST2 IL33 inh 38%
Cc1ccc(CN(C)C(=O)c2cc(CC(C)C)[nH]c(=O)n2)o1	none
COc1ccc(-c2ncc(Cl)cn2)c2ccc(C)nc12	none
O=C(NCc1ccc(F)cc1)c1cc(-c2ccc(Cl)cc2)on1	none
CC(C)C1CN(C(=O)NCc2ccc(Cl)cc2)CCC(=O)N1CC1CC1 (stereo not drawn)	none
CC(=O)Nc1ccc(S(=O)(=O)N2C[C@@H]3C[C@H](C2)c2c(-c4ccccc4F)ccc(=O)n2C3)cc1	none
O=C(Nc1ccccc1[N+](=O)[O-])C1=C(O)CCn2c1nc1ccccc12	ST2 IL33 inh 34%
N#C/C(=C\c1ccccc1[N+](=O)[O-])c1nc(-c2ccccc2)cs1	ST2 IL33 inh 50%
Cn1c(=NC(=O)c2ccc(S(=O)(=O)N3CCCC3)cc2)sc2cc(Cl)ccc21	none
C#CCNC(=O)C[C@@H]1O[C@H](CNC(=O)NC2CCCCC2)[C@@H](O)[C@H]1O	none
COc1[nH]c2ccccc2c1C=NO	none
CC1=CCC(COC(=O)CN2CCCCC2)CC1 (stereo not drawn)	none
COc1ccc(C(=O)NC2CC(=O)N(c3cccc(F)c3)C2)cc1OC (stereo not drawn)	none
O=C(NCCC(=O)N1CCC[C@H]1CN1CCCC1)c1ccccc1F	none
O=[N+]([O-])c1ccc(N2CCC(c3ccccc3)CC2)c(S(=O)(=O)N2CCOCC2)c1	none
Cc1ccc(-c2nnc(-c3nc(N4CCCCC4C)c4ccccc4n3)o2)cc1 (stereo not drawn)	none
c1ccc(CN2CCSCC2)cc1	none
COc1cc(CN2CCN(c3ccccc3C)CC2)cc([N+](=O)[O-])c1O	ST2 IL33 inh 89.0%
Cc1c(C(=O)O)oc2ccc(S(=O)(=O)N3CCOCC3)cc12	none
Cc1cccc(CN2CCC(CNC(=O)Cc3ccn(C)c3)C2)c1 (stereo not drawn)	none
COCCN(CCOC)C(=O)[C@@H](C)C1CC[C@@]2(C)CC[C@H](NC(=O)c3ccncc3)[C@@H](C)[C@@H]2[C@H]1O (stereo partly drawn)	none
O=[N+]([O-])c1cc(C=Nc2ccc3c(c2)OCCO3)ccc1Br	none
COc1cccc(C(=O)Nc2ccc(Cl)c(N3CCCS3(=O)=O)c2)c1	none
CNC(=O)CN(c1ccc(Cl)c(Cl)c1)S(C)(=O)=O	none
Cc1ccc(N2NC(=O)/C(=C/c3ccc(-c4cccc([N+](=O)[O-])c4)o3)C2=O)cc1C	ST2 IL33 inh 61%
O=[N+]([O-])c1ccccc1CN1CCN(CCOCCO)CC1	none
CN(C)c1ccc(C(O)(c2ccc(N(C)C)cc2)c2ccc(N(C)C)cc2)cc1	ST2 IL33 inh 97%
Clc1ccc(CN2CCc3ccccc3C2)cc1Cl	none
O=C(Nc1ccc(Br)cc1)c1noc2c1CCc1ccccc1-2	none
Cc1nnc(SCCC(=O)Nc2ccccc2C(F)(F)F)s1	none
Cc1cc(N(C)C)nc(Nc2ccc(NC(=O)CC3CCCC3)cc2)n1	none
Cc1cccc(NC(=O)c2cccc(S(=O)(=O)N3CCOCC3)c2)c1	none
O=C(Nc1ccccc1[N+](=O)[O-])c1ccc(S(=O)(=O)N2CCCCC2)cc1	ST2 IL33 inh 35.0%
CCC(C)N=Cc1c(NCCO)nc2c(C)cccn2c1=O (stereo not drawn)	none
COc1ccc(CN2C[C@H](O)C[C@H]2c2nc(-c3ccc4c(c3)OCO4)no2)c2ccccc12	none
CCOC(=O)C1(CCCc2ccccc2)CCN(C(=O)CC2CCS(=O)(=O)C2)CC1 (stereo not drawn)	none
COc1ccccc1/C=C/C1=NC(=C\c2cccc(Cl)c2)/C(=O)O1	ST2 IL33 inh 34%
CCN(CC)S(=O)(=O)c1ccc2c(c1)CC(C(=O)N1CCN(Cc3ccccc3)CC1)N2C(C)=O (stereo not drawn)	none
Cn1c(CSc2nc3ccccc3o2)nc2ccccc21	none
Oc1ccccc1-c1nc2ccccc2[nH]1	none
Cc1ccccc1OCC(O)Cn1ccnc1C (stereo not drawn)	none
Cc1cnccc1N1CCCN(c2cc(N(C)C)ncn2)CC1	none
COc1cc(CN2CCN(c3ccccn3)CC2)cc(OC)c1OC	none
Cc1ccc2[nH]cc(-c3cc(C(=O)N4CCCC4)ccn3)c2c1	none
Cc1cc2c3c(C)n(C)c(C)c3c(C)nn2c1	ST2 IL33 inh 54%
O=C1CCc2cc(S(=O)(=O)NCc3ccc(F)cc3)ccc2N1	none
CN1CCN(CCCOc2ccc(C(C)(C)c3ccccc3)cc2)CC1	none
Cc1ccc(-c2cnc3ccccc3n2)cc1[N+](=O)[O-]	none
CC(=O)NCCC1CCCCN1C(=O)Nc1ccccc1-c1ccccc1 (stereo not drawn)	none
Cc1ccccc1OCc1nc(C#N)c(N2CCCCC2)o1	ST2 IL33 inh 68%
O=C(NC1CCCCC1)c1cc(=O)[nH]c2ccc(S(=O)(=O)N3CCOCC3)cc12	none
O=C(O)c1cccc(NC(=O)c2cccc(C(=O)Nc3cccc(C(=O)O)c3)c2)c1	none
CCn1cnc2cc(NCc3ccc(C)cc3)ccc21	none
O=C(CSc1nnc2c(n1)[nH]c1ccccc12)c1ccc(Cl)cc1	ST2 IL33 inh 32%
Cc1nc2ccccc2n1C(=O)c1ccccc1Cl	none
COc1ccc(-c2csc(/C(C#N)=C/c3cccs3)n2)cc1	ST2 IL33 inh 50%
COc1cc(C(=O)Nc2ccc(Nc3nc(C)cc(Nc4ccccc4)n3)cc2)cc(OC)c1OC	none
COc1ccc(-c2cc(C(=O)Nc3ccccn3)c3ccccc3n2)cc1OC	none
c1ccc2c(c1)OC13CCCCC1C2NCC3 (stereo not drawn)	none
O=C(c1ccccc1F)N1CCN=C1SCc1ccccc1F	none
Cc1cc(C)n(CCCNC(=O)c2nc3ccccc3[nH]c2=O)n1	none
Cc1nc2ccccc2c2c1C(=O)N(c1cccc(Cl)c1)C2=O	none
CC(C)C(NC(=O)c1ccco1)C(=O)O (stereo not drawn)	ST2 IL33 inh 32.0%
N=Nc1[nH]c(N)c2ccccc12	ST2 IL33 inh 46%
O=C1C2CC=C(Cl)CC2C(=O)N1CCNC1CCCCC1 (stereo not drawn)	none
